Test system: Wnt5a (protein binding on small-molecule microarray)
Test: small molecules binding Wnt5a protein – biophysical, small-molecule microarray, 635/667 nm fluorescence, primary screen (AID 1142);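 further: fluorescence read at 667 nm with signal to noise per printed feature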
Conditions: 635 nm fluorescence, higher = more signal

SMILES	composite z-score
CN1C2C=C(c3ccc(CO)cc3)C(C3C(=O)N(C(N)=O)C(=O)C32)C1C1CC1 (stereo unspecified)	-0.392
COc1cc(Cc2cc3c(c(CCc4ccccc4)n2)[Si](C(C)C)(C(C)C)O[C@H]3c2ccccc2)cc(OC)c1OC	-0.0786
C=CCOC(=O)[C@H]1[C@@H]2C(=O)O[C@@H](c3ccccc3)[C@@H](c3ccccc3)N2[C@@H](c2ccc(OCCOC(=O)[C@@H]3C[C@@H]4C(=O)N[C@@H](Cc5ccccc5)C(=O)N4[C@@H]3c3ccc(O)cc3)cc2)[C@]12C(=O)Nc1ccc(I)cc12	0.305
CCOC(=O)C1=CC[C@@H](c2ccccc2)N(S(=O)(=O)c2ccc(C)cc2)[C@@H]1C#N	0.0432
C=CC[C@]1(C(N)=O)N=C(c2ccc(OCCCO)cc2)O[C@H]1c1ccccc1N=[N+]=[N-]	0.423
COc1ccc(CCNC(=O)[C@@H]2c3ccccc3C(=O)N(Cc3cc(F)cc(C(F)(F)F)c3)[C@H]2c2ccc(CO)cc2)cc1	0.0093
CC(C)C[C@@H]1NC(=O)[C@@H]2C[C@H](C(=O)NCCCCCNC(=O)CS)[C@H](c3ccc(O)cc3)N2C1=O	-0.025
C=CCNC(=O)[C@@H]1[C@H]2C(=O)O[C@H](c3ccccc3)[C@H](c3ccccc3)N2[C@H](c2ccc(OCCO)cc2)[C@@]12C(=O)N(C(=O)OCCOC)c1ccccc12	0.538
CCCCC(=C=CC[C@@H](O)c1ccccc1OCCO)C[C@@H](O)c1ccccn1	-0.11
O=C1O[C@@H](c2ccccc2)[C@@H](c2ccccc2)N2[C@@H](c3ccccc3OCCO)[C@]3(C(=O)Nc4ccc(C#CC5(O)CCCCCC5)cc43)[C@@H](C(=O)N3CCCCCCC3)[C@H]12	2.35
CCCCC(=C=CC[C@H](O)c1ccccc1OCCO)CCO	-0.0677
C=CCNC(=O)[C@@H]1[C@H]2C(=O)O[C@H](c3ccccc3)[C@H](c3ccccc3)N2[C@H](c2ccc(OCCO)cc2)[C@@]12C(=O)Nc1ccc(C#CC3=CCCCC3)cc12	0.257
COCCOC(=O)N1C(=O)[C@@]2(c3cc(C#CCCO)ccc31)[C@H](c1ccc(O)cc1)N1[C@H](c3ccccc3)[C@H](c3ccccc3)OC(=O)[C@H]1[C@@H]2C(=O)NC[C@H](O)c1ccccc1	0.0153
[N-]=[N+]=Nc1ccccc1C[C@]1(C(=O)N2CCCCC2)N=C(c2ccc(OCCCO)cc2)O[C@H]1c1ccccc1	0.982
COc1c(C)cc(-c2nc(-c3ccccc3)c3c(c2C)CO[Si]3(C(C)C)C(C)C)cc1C	0.302
CC(C)N1CC=CC23O[C@@H]4/C=C\CCCOC(=O)C4[C@H]2C(=O)N(C(C)CO)[C@@H]3C1=O (stereo partly specified)	-0.603
COC(=O)C1(CC(C)C)C=C2C(=C(C)C(=O)C2C)CN1 (stereo unspecified)	0.392
COCCCNC(=O)[C@@]1(Cc2ccccc2I)c2ccccc2C(=O)N(C2CCCCC2)[C@H]1c1ccc(CO)cc1	0.665

SMILES	composite z-score
O=C/C=C/c1ccc(-c2ccccc2)cc1	-0.166
COC(=O)C(CC#Cc1ccc2c(c1)[C@]1(C(=O)N2)[C@H](C(=O)N2CCN(c3ncccn3)CC2)[C@H]2C(=O)O[C@H](c3ccccc3)[C@H](c3ccccc3)N2[C@@H]1c1ccc(O)cc1)C(=O)OC	0.923
COc1ccc([Si](C)(C)[C@H]2[C@H](CC(=O)N3CCC[C@H]3CO)O[C@@]3(C(=O)N(C)c4ccccc43)[C@@H]2C)cc1	-0.0653
CCCC=C(CCC)[C@@H](NC(=O)c1ccc(C(=O)OC)cc1)c1ccc(C(=O)OC)cc1	0.41
Cc1ccc(S(=O)(=O)N2[C@@H](c3ccccc3)C(C(=O)O)=CC[C@H]2c2ccc(F)cc2)cc1	0.148
C=C(C(=O)CC[C@@H](OC(=O)c1ccccc1-c1ccccc1C(=O)O)c1cccc(OCCO)c1)C(C)C	0.655
COC(=O)c1c2oc(c1C(=O)OC)C(=O)N[C@H](Cc1ccccc1)Cn1cc(nn1)C1(CCCCC1)NC(=O)N[C@H](CO)CC2	0.075
C=CCNC(=O)[C@@H]1[C@H]2C(=O)O[C@H](c3ccccc3)[C@H](c3ccccc3)N2[C@H](c2ccc(O)cc2)[C@@]12C(=O)Nc1ccc(C#CC3=CCCCC3)cc12	0.779
CC(C)(C)OC(=O)CC[C@]1(C(=O)N2CCOCC2)COC(c2ccc(OCCCO)cc2)=N1	-0.278
C=CC[C@]1(C(=O)NCC(O)CO)N=C(c2ccc(OCCCO)cc2)O[C@H]1c1ccccc1CN=[N+]=[N-] (stereo partly specified)	0.176
CCOC(=O)C1=CCC(c2cccn2C(=O)OC(C)(C)C)N(S(=O)(=O)c2ccc(C)cc2)C1 (stereo unspecified)	0.0845
COc1cc(Cc2cc3c(c(-c4ccccc4)n2)[Si](C(C)C)(C(C)C)OC3)cc(OC)c1OC	0.26
COCCCNC(=O)[C@@]1(Cc2ccccc2I)c2ccccc2C(=O)N(Cc2ccccc2C(F)(F)F)[C@H]1c1ccc(CO)cc1	-0.347
COc1ccc(CCNC(=O)[C@@H]2c3ccccc3C(=O)N(C(C)C)[C@H]2c2ccc(CO)cc2)cc1	-0.234
Cc1ccc(N2C(=O)c3ccccc3[C@@H](C(=O)NCCN3CCOCC3)[C@@H]2c2ccc(CO)cc2)nc1	-0.275
COc1cc2c(cc1O)C(C)N(Cc1sc3ccccc3c1Cl)CC2 (stereo unspecified)	-0.434
CC(C)(C)OC(=O)CC[C@@]1(C(=O)N2CCOCC2)N=C(c2ccc(OCCCO)cc2)O[C@@H]1c1ccccc1CN=[N+]=[N-]	1.14
CC[C@@H](O[Si](C#C[Si](C(C)C)(C(C)C)C(C)C)(C(C)C)C(C)C)c1cn([C@H](C)c2ccccc2)nn1	-0.026

Reference: PubChem BioAssay
